Out of some 65,000 compounds screened, about 2,100 (3.2%) showed an effect of 50% or more. The median lay at about -52%. The full list was thinned out, with strong results kept by preference.
These compounds were tested on Plasmodium falciparum (assay: Screen against P. falciparum Asexual Blood Stage (ABS), at 5uM). Details: tested at 5 uM.
Assay type: functional, Dd2

SMILES	INHIBITION [%]
COCC(O)CN(C)c1ccnc2cc(Br)ccc12 (stereo not given)	94.4
C[C@@H]1C[C@@H]2CCN(Cc3nccs3)C[C@H]2O1	-26.9
c1cnc(N2CCC3(CCCN(CC4CC4)C3)CC2)nc1	41.7
CCNc1ccnc(N2Cc3cnc(CC(C)C)nc3C2)n1	74.6
Cc1ccc(CN2CCC3(CCN(S(=O)(=O)c4ccccc4)C3)C2)o1 (stereo not given)	79.6
Cc1nc(CN2CCO[C@H]3CN(C(=O)Cc4cccs4)C[C@H]32)cs1	-65.8
CCNC(=O)c1cn(C(C)(C)C)c2ncccc12	5.57
c1ccc(CN2C[C@@H]3COC[C@]3(COCc3ccncc3)C2)nc1	-47.9
c1cnc(N2CCC3(COCCN(CC4CCOCC4)C3)C2)nc1 (stereo not given)	-26.6
Cn1cc(CN2CCN3C[C@H](Oc4cccnc4)C[C@H]3C2)cn1	-50.7
Cc1ccc2c(CC(=O)N(C)CCN(C)C)c(C)[nH]c2c1C	-86.5
CC(Cn1cccn1)NCc1nc(-c2ccco2)no1 (stereo not given)	-82
Cc1nc(CN2CCCC2c2noc(C3CC3)n2)nc2ccccc12 (stereo not given)	78.7
CNC(=O)[C@H]1C[C@@H]2CN(Cc3cccnc3OC)C[C@@H]2N1C(C)C	21.8
CC(C(=O)N1CCCC1)N1CCCN(C(=O)Oc2ccccc2)CC1 (stereo not given)	-54.8
CC[C@@H]1N(Cc2ccncc2)CCC[C@]12CCC(=O)N2CCOC	-38
c1ccc(N2CC[C@@H]3CN(Cc4ccncc4)CCO[C@@H]3C2)cc1	-57.3
CC(N)Cc1ccccc1Sc1ccccc1 (stereo not given)	78.3
O=C(N[C@H]1COC[C@@H]1N1CCCC1)c1c[nH]nc1C1CCCCC1	-18.2
Cc1ccc2nc(C)c(C)c(C(=O)N[C@H]3COC[C@@H]3N3CCCC3)c2c1	-47.2
O=C(c1cc(-n2cccc2)ccc1Cl)N1CCC2(CC1)OCCO2	-6.62
COCCN1C[C@@H]2[C@@H](OC)CCN(S(=O)(=O)c3cccnc3)[C@@H]2C1	-22.8
O=C(NC[C@H]1C[C@@H]2CCN1C[C@@H]2CN1CCOCC1)Nc1ccccc1	-40.4
O[C@@]1(c2ccccn2)CC[C@H]2CN(Cc3cccc(Cl)c3Cl)C[C@H]21	39.6
Cc1ccc(N2CCO[C@H]3CN(CC4CC4)C[C@H]32)nn1	-15.6

SMILES	INHIBITION [%]
COc1cccc(CN2CCC(CO)(Cc3ccc(Cl)cc3)CC2)c1O	89.5
O=C(c1ccco1)N1CCN2C[C@H](OCc3cccnc3)C[C@H]2C1	-180
CCC(NCc1ccccc1C)c1ccccc1OCC(=O)NC (stereo not given)	80
COc1cc(CNCC(O)c2ccc(C)cc2)cc2c1OCO2 (stereo not given)	74
Cc1oncc1C(=O)N[C@@H]1CN(C2CCC2)C[C@@H]2CCCO[C@@H]21	-114
Clc1cc(CN2CCCN3CCCC3C2)c2ncccc2c1 (stereo not given)	89.5
O=C(C1CCC1)N1CCC2(CC1)OCCO2	-22.7
Cc1ccc(CN2CCO[C@H]3[C@@H](OCc4cccnc4)CC[C@@H]32)o1	3.59
CC(C)n1[nH]c(=O)c2c1NC(=O)CSC2c1ccc(OCC(N)=O)cc1 (stereo not given)	-43.5
c1cncc(OC[C@@]23CCC[C@@H]2CN(C2CCOCC2)C3)c1	3.99
O=C1N(Cc2ccncc2)CCC12CCCNC2 (stereo not given)	-59.6
CC(C)N(C)Cc1cncc2c1CCN(Cc1cccs1)C2	1.43
CSc1nccc(N2CCN(C)C3(CCNC(=O)CC3)C2)n1 (stereo not given)	-69.1
CCCN(Cc1cccnc1)C1CC(C)(C)NC(C)(C)C1	77.6
O=C1Nc2ccccc2CC12CCN(CCO)C2 (stereo not given)	-93.6
CCN(C)S(=O)(=O)NCC1CCCN(Cc2ccccc2F)C1 (stereo not given)	74.5
CC(C)N1[C@H](Cn2cncn2)C[C@@H]2CN(c3ncccn3)CC[C@@H]21	-58.2
O=C(Cc1ccccc1F)N1CCN(Cc2noc(C3CC3)n2)CC1	-69
CSCCCN1CC[C@@]2(O)CCN(c3ncccn3)C[C@H]2C1	16.4
Fc1cccc(O[C@@H]2C[C@H]3CN(Cc4ccncc4)CCN3C2)c1	-111
CN(C)CCN1CCC(NC2CSCCc3ccccc32)CC1 (stereo not given)	76.5
Cc1cc(CN2CC[C@H]3C[C@@H](C)O[C@@H]3C2)no1	-71.2
O=C(NCc1ccccn1)[C@]12COC[C@H]1CN(Cc1ccsc1)C2	-42.4
Cc1nc(CN)cc(N2CCC(O)(c3ccc(Cl)cc3)CC2)n1	72.2
O=C1CSC(c2ccncc2)c2c[nH]nc2N1 (stereo not given)	-101

— ChEMBL document CHEMBL4513216, “Probing the Open Global Health Chemical Diversity Library for Multistage-Active Starting Points for Next-Generation Antimalarials” (ACS Infect Dis, 2020)
